Screening results (PubChem BioAssay)
This is a sample that favours compounds with a hit; in the whole collection about 21% have one here.
CYP2C9 inh = blockers of cytochrome P450 2C9 activity – biochemical, luminescence, ADME assay, primary screen. inhibition, % at 5 µM. P11712. CYP2C9 Supersomes, luciferin-H conversion. 20% of 96,000 active;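 active = blocking of liver enzyme CYP2C9 beyond about 50% at 5 µM, limit read from the data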
Target sequence (P11712 whole entry, looked up): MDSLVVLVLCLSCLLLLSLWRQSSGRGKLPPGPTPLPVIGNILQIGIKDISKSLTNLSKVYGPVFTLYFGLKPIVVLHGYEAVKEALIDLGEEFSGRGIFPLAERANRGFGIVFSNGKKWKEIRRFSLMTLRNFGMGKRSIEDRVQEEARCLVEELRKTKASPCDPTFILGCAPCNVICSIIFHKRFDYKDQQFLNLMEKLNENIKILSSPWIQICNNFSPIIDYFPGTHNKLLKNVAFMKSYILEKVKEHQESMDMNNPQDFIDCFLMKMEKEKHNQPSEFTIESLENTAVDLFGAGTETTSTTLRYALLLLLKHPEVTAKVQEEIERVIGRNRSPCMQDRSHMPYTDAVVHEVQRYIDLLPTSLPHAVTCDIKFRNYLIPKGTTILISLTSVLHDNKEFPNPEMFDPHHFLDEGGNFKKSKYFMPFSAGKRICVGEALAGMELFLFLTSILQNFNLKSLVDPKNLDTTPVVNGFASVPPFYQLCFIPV
CYP2C9 act = human CYP2C9 activators, primary screen, biochemical, luminescence | Cytochrome P450 2C9 (Homo sapiens), P11712 | recombinant CYP2C9, luciferin-H conversion; hits give high values; factor 1 = untreated enzyme, 0 = blocked | activation factor at 5 µM | 1.4% of 96,000 active | AID 1024, 2008;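 active = activation factor of 2 or more for CYP2C9 at a 5 µM dose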;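 note: 0 = sulfaphenazole-blocked wells and 1 = vehicle-only wells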
CYP2C19 act = human CYP2C19 activators, primary screen, biochemical, luminescence | Cytochrome P450 2C19 (Homo sapiens), P33261 | recombinant CYP2C19, luciferin-H EGE luminescence; hits give high values; 0 = fully inhibited enzyme, 1 = untreated enzyme | activation factor at 5 µM | 96,000 tested, under 10 active | AID 1025, 2008;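 active = activation factor of at least 2 at 5 µM in the primary screen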;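 note: 0 = wells with 2.5 mM tranylcypromine and 1 = vehicle-only wells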
CYP2C19 inhib = blockers of cytochrome P450 2C19 activity – biochemical, luminescence, ADME assay, primary screen. P33261. 21% of 96,000 active. inhibition, % at 5 µM. AID 778, 2007. CYP2C19 Supersomes, luciferin-H EGE luminescence, 30 min;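 active = CYP2C19 inhibition above a set limit at 5 µM in the primary screen, cut at about 50% in these data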;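 note: plate controls were negative control wells for no effect and 2.5 mM tranylcypromine positive control for full effect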
MRP-1 activ = H69AR viability gain despite doxorubicin, primary screen, MRP-1 activator project, H69AR cells, CellTiter-Glo | 0.61% of 140,000 active | viability increase, % at 10 µM | AID 799, 2007 | viability rescue;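 active = viability gain under doxorubicin at or above a set limit, the compound median plus 3 SD, cut at about 4.7% in these data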;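 note: MRP-1 overexpressing cells given doxorubicin 25 µM after compound pretreatment; 18-22 h compound pretreatment then 72 h with doxorubicin before readout; 0% = doxorubicin-only wells and 100% = vehicle-treated cells without doxorubicin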
MRP resist rev = reversal of MRP1-mediated doxorubicin resistance, primary screen, H69AR cells, doxorubicin co-treatment. H69AR cells + 2 uM doxorubicin, CellTiter-Glo, 72 h. differential viability (reversal), % at 10 µM. 0.04% of 85,000 active. AID 602, 2007;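 active = viability drop by adding the cancer drug above about 55%, with treated viability meeting a 40% cutoff, limit read from the data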;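 note: viability without doxorubicin minus viability with 2 µM doxorubicin for each compound; larger differential means the compound sensitizes cells more to doxorubicin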
An asterisk follows results filed as active.

Screening Cc1ccc(C(=O)C2CCN(CC(=O)Nc3ccc4c(c3)OCCO4)CC2)cc1 returned CYP2C9 inh 62*, CYP2C9 act 0.4, CYP2C19 act 0.8, CYP2C19 inhib 23, MRP-1 activ -1 and MRP resist rev 7.
Screening Cc1ccccc1Nc1nc(N)nc(CSc2nc3ccccc3c(=O)n2C)n1 returned CYP2C9 inh 82*, CYP2C9 act 0.2, CYP2C19 act 0.3, CYP2C19 inhib 68*, MRP-1 activ -3 and MRP resist rev 6.
`Cc1cc(S(=O)(=O)NCc2ccccc2)ccc1OCC(=O)Nc1cccc([N+](=O)[O-])c1` gave MRP-1 activ -1.
O=C(c1cccs1)N1CCN(Cc2ccccc2[N+](=O)[O-])CC1 was read as MRP-1 activ -1.
`c1ccc(-c2nnc3sc(-c4csc5c4CCCC5)nn23)cc1` gave CYP2C9 inh -4, CYP2C9 act 1, CYP2C19 act 0.9, CYP2C19 inhib 9, MRP-1 activ -4 and MRP resist rev -36.
Screening CC(C)NC(=O)c1cc2ccccc2o1 returned MRP-1 activ 0 and MRP resist rev 14.
COc1ccc(-c2c(C)[nH]n3c(=O)c(Cc4ccccc4)c(C)nc23)cc1 was read as MRP-1 activ -2.
Screening Cc1ccc(CNC(=O)c2cc3c(-c4ccc(Cl)cc4)nn(C)c3s2)o1 returned CYP2C9 inh 63*, CYP2C9 act 0.4, CYP2C19 act 0.9, CYP2C19 inhib 14, MRP-1 activ -6 and MRP resist rev 4.
`CN(C)C(CNC(=O)CN1C(=O)NC2(CCc3ccccc32)C1=O)c1ccco1` (configuration not stated) gave CYP2C9 inh 18, CYP2C9 act 0.8, CYP2C19 act 1.1, CYP2C19 inhib -10, MRP-1 activ -2 and MRP resist rev 17.
`CCOC(=O)C1=C(C)N(C)C(C)=C(C(=O)OCC)C1c1ccccc1` gave MRP-1 activ 0 and MRP resist rev 11.
`CCOc1ccccc1NC(=O)N1CCC(C(=O)c2ccc(F)cc2)CC1` gave CYP2C9 inh -153, CYP2C9 act 2.5*, CYP2C19 act 0.2, CYP2C19 inhib 83*, MRP-1 activ 0 and MRP resist rev -6.
`CCOC(=O)/C(C#N)=C1/C=CN(Cc2ccccc2)C=N1` gave CYP2C9 inh 57*, CYP2C9 act 0.4, CYP2C19 act 0.3, CYP2C19 inhib 68*, MRP-1 activ -3 and MRP resist rev 7.
For COc1ccc2c(C)cc(=O)oc2c1C the results were CYP2C9 inh -126, CYP2C9 act 2.3*, CYP2C19 act 0.7, CYP2C19 inhib 30, MRP-1 activ 0 and MRP resist rev 6.
For COc1ccc(C(NC(=O)c2ccco2)c2ccc(OC)c(OC)c2)cc1OC the results were CYP2C9 inh 61*, CYP2C9 act 0.4, CYP2C19 act 0.3, CYP2C19 inhib 72*, MRP-1 activ -3 and MRP resist rev 12.
CCn1c(SCC(=O)c2ccc3c(c2)OCCO3)nnc1C(C)C was read as CYP2C9 inh 11, CYP2C9 act 0.9, CYP2C19 act 0.1, CYP2C19 inhib 94*, MRP-1 activ -3 and MRP resist rev -17.
Screening CCCc1cc2c(cc1NC(=O)c1ccc(C)cc1)OCO2 returned CYP2C9 inh 41, CYP2C9 act 0.6, CYP2C19 act 0, CYP2C19 inhib 98* and MRP-1 activ -1.
O=C(Cc1ccccc1)Nc1ccc(N2CCCC2)cc1 was read as CYP2C9 inh 14, CYP2C9 act 0.9, CYP2C19 act 0.8, CYP2C19 inhib 24, MRP-1 activ -1 and MRP resist rev -1.
COc1ccc(C(C)=O)cc1COC(=O)CNC(=O)c1cc(C)cc(C)c1 was read as MRP-1 activ 1.
COc1ccc(OCCn2c(NC(=O)c3ccco3)nc3ccccc32)cc1 was read as CYP2C9 inh 7, CYP2C9 act 0.9, CYP2C19 act 1, CYP2C19 inhib 2, MRP-1 activ -2 and MRP resist rev 2.
